# Source: PubChem BioAssay (NCI)
# About 79,000 compounds went through this panel and 15% of them were active in at least one assay; those are over-represented in the sample as a whole. Unmarked numbers belong to inactive results. The source made the active and inactive calls. No stated cut-off is given here; in the data, active means growth inhibition above about 70%; inactive means the rest.
# Legend:
# [1] = NCI Yeast Anticancer Drug Screen. Data for the rad52 strain (AID 147);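 further: 0% = growth of vehicle-treated control cultures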; conditions: S. cerevisiae rad52 mutant growth inhibition, hits give high values
# Method in brief: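 Screen used a yeast mutant impaired in DNA repair. After compound exposure, growth was measured. Values reflect inhibition compared with vehicle-treated cells.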
# [2] = NCI Yeast Anticancer Drug Screen. Data for the wt1 strain (AID 149);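 further: 0% = growth of vehicle-treated wt1 cultures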; conditions: S. cerevisiae wt1 strain (SPY 50644) growth inhibition, hits give high values
# Method in brief: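 Using yeast strain wt1, compound-induced growth inhibition was determined against vehicle-treated cultures.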
# [3] = NCI Yeast Anticancer Drug Screen. Data for the mgt1 strain (AID 153); conditions: S. cerevisiae mgt1 mutant growth inhibition, hits give high values
# Method in brief: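 Genetically defined yeast (mgt1) treated with compound; inhibition of growth expressed against vehicle-treated controls.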
# [4] = NCI Yeast Anticancer Drug Screen. Data for the rad50 strain (AID 155);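 further: 0% = growth of vehicle-only cultures of the same strain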; conditions: S. cerevisiae rad50 strain growth inhibition, hits give high values
# Method in brief: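 Relative growth inhibition (compound vs vehicle) was measured in yeast with a defined repair-gene alteration.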
# [5] = NCI Yeast Anticancer Drug Screen. Data for the mec2-1 strain (AID 157); conditions: S. cerevisiae mec2-1 strain, hits give high values
# Method in brief: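 Readout is yeast growth inhibition, normalised to vehicle-treated controls, in the mec2-1 strain exposed to compound.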
# [6] = NCI Yeast Anticancer Drug Screen. Data for the rad14 strain (AID 159);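 further: 0% = growth of vehicle-treated control cultures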; conditions: S. cerevisiae rad14 strain growth inhibition, hits give high values
# Method in brief: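 Screen for anticancer potential: a yeast strain altered in DNA damage repair is grown with compound, and reduced growth is quantified against vehicle controls.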
# [7] = NCI Yeast Anticancer Drug Screen. Data for the sgs1 mgt1 strain (AID 161);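 further: 0% = growth of cultures given vehicle only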; conditions: S. cerevisiae sgs1 mgt1 strain, hits give high values
# Method in brief: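 Percent growth inhibition was derived by comparing compound-exposed mutant yeast with vehicle-exposed cultures. The strain carries alterations in DNA damage repair.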
# [8] = NCI Yeast Anticancer Drug Screen. Data for the CLN2oe strain (AID 163);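 further: 0% = growth of vehicle-only control cultures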; conditions: S. cerevisiae CLN2oe strain, hits give high values
# Method in brief: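 Values reflect how much compound exposure reduced yeast growth, referenced to vehicle-exposed cells. Assay organism is a strain with a defined genetic change affecting cell-cycle control.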
# [9] = NCI Yeast Anticancer Drug Screen. Data for the cln2 rad14 strain (AID 165);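 further: 0% = growth equal to vehicle treated cultures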; conditions: S. cerevisiae cln2 rad14 strain, hits give high values
# Method in brief: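 Relative to vehicle controls, growth inhibition of compound-treated cln2 rad14 yeast was recorded.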
# [10] = NCI Yeast Anticancer Drug Screen. Data for the bub3 strain (AID 167); conditions: S. cerevisiae bub3 mutant strain, hits give high values
# Method in brief: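 Screening used yeast with an engineered genetic alteration affecting cell cycle control. Compound-exposed cultures were compared with vehicle cultures, and reduced growth was taken as inhibition.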
# [11] = NCI Yeast Anticancer Drug Screen. Data for the wt2 strain (AID 169);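 further: 0% = growth of vehicle-treated yeast cultures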; conditions: S. cerevisiae wt2 strain growth inhibition, hits give high values
# Method in brief: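 Values express reduction in yeast growth under compound treatment, referenced to vehicle-treated cells.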
# [12] = NCI Yeast Anticancer Drug Screen. Data for the mlh1 strain (AID 171);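 further: 0% = growth of vehicle-treated control cultures of the same strain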; conditions: S. cerevisiae mlh1 strain growth inhibition, hits give high values
# Method in brief: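 Steps: expose the defined-mutant yeast strain to compound; expose a parallel culture to vehicle; measure growth; express compound effect as inhibition relative to the vehicle culture.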
# [13] = NCI Yeast Anticancer Drug Screen. Data for the mlh1 rad18 strain (AID 175); conditions: S. cerevisiae mlh1 rad18 strain growth inhibition, hits give high values
# Method in brief: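 Test agents were incubated with a yeast strain of defined genotype (DNA damage repair defect). Inhibition of growth was derived by comparison with vehicle-exposed cultures.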
# [14] = NCI Yeast Anticancer Drug Screen. Data for the rad18 strain (AID 177); conditions: S. cerevisiae rad18 mutant growth inhibition, hits give high values
# Method in brief: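 A genetically defined yeast mutant impaired in DNA damage repair was treated with test compounds, then its growth was measured against cultures receiving vehicle alone.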
# [15] = NCI Yeast Anticancer Drug Screen. Data for the sgs1 strain (AID 173);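 further: 0% = growth of vehicle-only control cultures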; conditions: S. cerevisiae sgs1 mutant, hits give high values
# Method in brief: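 Treat defined-mutant yeast with compound; measure growth; calculate inhibition relative to vehicle-treated cells.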
# [16] = at 5.0 µM (retest, dose inferred, filed as 0.5)
# [17] = at 50.0 µM (retest, dose inferred, filed as 5.0)
compound,measurement,setting,value
C=CCNC1=C2C[C@@H](C)C[C@H](OC)[C@H](O)[C@@H](C)/C=C(\C)[C@H](OC(N)=O)[C@@H](OC)/C=C\C=C(/C)C(=O)NC(=CC1=O)C2=O,growth inhibition,[1]; at 1.2 µM,-16%
same,growth inhibition,[1]; at 3.7 µM,-21%
same,growth inhibition,[1]; at 11.0 µM,46%
same,growth inhibition,[1]; at 33.0 µM,97% (active)
same,growth inhibition,[1]; at 100.0 µM,97% (active)
same,growth inhibition,[2]; at 1.2 µM,-26%
same,growth inhibition,[2]; at 3.7 µM,-53%
same,growth inhibition,[2]; at 11.0 µM,41%
same,growth inhibition,[2]; at 33.0 µM,95% (active)
same,growth inhibition,[2]; at 100.0 µM,96% (active)
same,growth inhibition,[3]; at 1.2 µM,-72%
same,growth inhibition,[3]; at 3.7 µM,-44%
same,growth inhibition,[3]; at 11.0 µM,57%
same,growth inhibition,[3]; at 33.0 µM,95% (active)
same,growth inhibition,[3]; at 100.0 µM,95% (active)
same,growth inhibition,[4]; at 1.2 µM,-33%
same,growth inhibition,[4]; at 3.7 µM,-12%
same,growth inhibition,[4]; [16],-32%
same,growth inhibition,[4]; at 11.0 µM,64%
same,growth inhibition,[4]; at 33.0 µM,95% (active)
same,growth inhibition,[4]; [17],96% (active)
same,growth inhibition,[4]; at 50.0 µM,90.8% (active)
same,growth inhibition,[4]; at 100.0 µM,95% (active)
same,growth inhibition,[5]; at 1.2 µM,-73%
same,growth inhibition,[5]; at 3.7 µM,-59%
same,growth inhibition,[5]; [16],5%
same,growth inhibition,[5]; at 11.0 µM,77% (active)
same,growth inhibition,[5]; at 33.0 µM,96% (active)
same,growth inhibition,[5]; [17],98% (active)
same,growth inhibition,[5]; at 50.0 µM,92.5% (active)
same,growth inhibition,[5]; at 100.0 µM,95% (active)
same,growth inhibition,[6]; at 1.2 µM,-73%
same,growth inhibition,[6]; at 3.7 µM,-42%
same,growth inhibition,[6]; at 11.0 µM,55%
same,growth inhibition,[6]; at 33.0 µM,95% (active)
same,growth inhibition,[6]; at 100.0 µM,94% (active)
same,growth inhibition,[7]; [16],-7%
same,growth inhibition,[7]; [17],96% (active)
same,growth inhibition,[7]; at 50.0 µM,92% (active)
same,growth inhibition,[8]; at 1.2 µM,-60%
same,growth inhibition,[8]; at 3.7 µM,-43%
same,growth inhibition,[8]; at 11.0 µM,80% (active)
same,growth inhibition,[8]; at 33.0 µM,96% (active)
same,growth inhibition,[8]; at 100.0 µM,27%
same,growth inhibition,[9]; [16],-4%
same,growth inhibition,[9]; [17],97% (active)
same,growth inhibition,[9]; at 50.0 µM,90.3% (active)
same,growth inhibition,[10]; at 1.2 µM,-49%
same,growth inhibition,[10]; at 3.7 µM,-12%
same,growth inhibition,[10]; [16],35%
same,growth inhibition,[10]; at 11.0 µM,74% (active)
same,growth inhibition,[10]; at 33.0 µM,95% (active)
same,growth inhibition,[10]; [17],98% (active)
same,growth inhibition,[10]; at 50.0 µM,90.4% (active)
same,growth inhibition,[10]; at 100.0 µM,94% (active)
same,growth inhibition,[11]; at 1.2 µM,-51%
same,growth inhibition,[11]; at 3.7 µM,-65%
same,growth inhibition,[11]; at 11.0 µM,33%
same,growth inhibition,[11]; at 33.0 µM,93% (active)
same,growth inhibition,[11]; at 100.0 µM,96% (active)
same,growth inhibition,[12]; at 1.2 µM,-36%
same,growth inhibition,[12]; at 3.7 µM,-56%
same,growth inhibition,[12]; at 11.0 µM,50%
same,growth inhibition,[12]; at 33.0 µM,94% (active)
same,growth inhibition,[12]; at 100.0 µM,95% (active)
same,growth inhibition,[13]; [16],-7%
same,growth inhibition,[13]; [17],97% (active)
same,growth inhibition,[13]; at 50.0 µM,89.1% (active)
same,growth inhibition,[14]; at 1.2 µM,-22%
same,growth inhibition,[14]; at 3.7 µM,-23%
same,growth inhibition,[14]; at 11.0 µM,68%
same,growth inhibition,[14]; at 33.0 µM,95% (active)
same,growth inhibition,[14]; at 100.0 µM,95% (active)
CN1CCN(C(=O)c2cccc3cccc(C(=O)O)c23)CC1,growth inhibition,[1]; at 1.2 µM,11%
same,growth inhibition,[1]; at 3.7 µM,10%
same,growth inhibition,[1]; at 11.0 µM,7%
same,growth inhibition,[1]; at 33.0 µM,38%
same,growth inhibition,[1]; at 100.0 µM,97% (active)
same,growth inhibition,[2]; at 1.2 µM,6%
same,growth inhibition,[2]; at 3.7 µM,9%
same,growth inhibition,[2]; at 11.0 µM,11%
same,growth inhibition,[2]; at 33.0 µM,12%
same,growth inhibition,[2]; at 100.0 µM,33%
same,growth inhibition,[3]; at 1.2 µM,4%
same,growth inhibition,[3]; at 3.7 µM,12%
same,growth inhibition,[3]; at 11.0 µM,11%
same,growth inhibition,[3]; at 33.0 µM,23%
same,growth inhibition,[3]; at 100.0 µM,99% (active)
same,growth inhibition,[4]; at 1.2 µM,9%
same,growth inhibition,[4]; at 3.7 µM,9%
same,growth inhibition,[4]; [16],-12%
same,growth inhibition,[4]; at 11.0 µM,8%
same,growth inhibition,[4]; at 33.0 µM,61%
same,growth inhibition,[4]; [17],84% (active)
same,growth inhibition,[4]; at 50.0 µM,85% (active)
same,growth inhibition,[4]; at 100.0 µM,99% (active)
same,growth inhibition,[5]; at 1.2 µM,10%
same,growth inhibition,[5]; at 3.7 µM,12%
same,growth inhibition,[5]; [16],-19%
same,growth inhibition,[5]; at 11.0 µM,13%
same,growth inhibition,[5]; at 33.0 µM,23%
same,growth inhibition,[5]; [17],1%
same,growth inhibition,[5]; at 50.0 µM,97.7% (active)
same,growth inhibition,[5]; at 100.0 µM,99% (active)
same,growth inhibition,[6]; at 1.2 µM,12%
same,growth inhibition,[6]; at 3.7 µM,11%
same,growth inhibition,[6]; at 11.0 µM,14%
same,growth inhibition,[6]; at 33.0 µM,32%
same,growth inhibition,[6]; at 100.0 µM,98% (active)
same,growth inhibition,[7]; [16],-14%
same,growth inhibition,[7]; [17],88% (active)
same,growth inhibition,[7]; at 50.0 µM,77.6% (active)
same,growth inhibition,[9]; [16],-10%
same,growth inhibition,[9]; [17],6%
same,growth inhibition,[9]; at 50.0 µM,38.6%
same,growth inhibition,[10]; at 1.2 µM,12%
same,growth inhibition,[10]; at 3.7 µM,15%
same,growth inhibition,[10]; [16],25%
same,growth inhibition,[10]; at 11.0 µM,16%
same,growth inhibition,[10]; at 33.0 µM,33%
same,growth inhibition,[10]; [17],89% (active)
same,growth inhibition,[10]; at 50.0 µM,51.8%
same,growth inhibition,[10]; at 100.0 µM,97% (active)
same,growth inhibition,[11]; at 1.2 µM,-6%
same,growth inhibition,[11]; at 3.7 µM,-4%
same,growth inhibition,[11]; at 11.0 µM,-7%
same,growth inhibition,[11]; at 33.0 µM,-8%
same,growth inhibition,[11]; at 100.0 µM,98% (active)
same,growth inhibition,[12]; at 1.2 µM,8%
same,growth inhibition,[12]; at 3.7 µM,9%
same,growth inhibition,[12]; at 11.0 µM,10%
same,growth inhibition,[12]; at 33.0 µM,29%
same,growth inhibition,[12]; at 100.0 µM,100% (active)
same,growth inhibition,[15]; at 1.2 µM,-14%
same,growth inhibition,[15]; at 3.7 µM,-21%
same,growth inhibition,[15]; at 11.0 µM,-13%
same,growth inhibition,[15]; at 33.0 µM,16%
same,growth inhibition,[15]; at 100.0 µM,100% (active)
same,growth inhibition,[13]; [16],-30%
same,growth inhibition,[13]; [17],99% (active)
same,growth inhibition,[13]; at 50.0 µM,9.9%
same,growth inhibition,[14]; at 1.2 µM,11%
same,growth inhibition,[14]; at 3.7 µM,11%
same,growth inhibition,[14]; at 11.0 µM,13%
same,growth inhibition,[14]; at 33.0 µM,33%
same,growth inhibition,[14]; at 100.0 µM,99% (active)
